# High-throughput results: PubChem BioAssay, National Center for Advancing Translational Sciences (NCATS)
# Cruzain Triton – blocks cruzain activity in presence of Triton detergent; Potency, µM, without a hit: max response, negative = inhibition, most hits filed as inhibitors; P25779; hit rate 0.43% among 200,000; purified cruzain, Z-FR-AMC fluorescence, 0.01% Triton;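 note: plate controls were neutral wells for no effect and buffer without enzyme for full effect; nearly all actives have a fitted effect of over 40% in size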
# Target sequence (P25779 123-467 limits assumed): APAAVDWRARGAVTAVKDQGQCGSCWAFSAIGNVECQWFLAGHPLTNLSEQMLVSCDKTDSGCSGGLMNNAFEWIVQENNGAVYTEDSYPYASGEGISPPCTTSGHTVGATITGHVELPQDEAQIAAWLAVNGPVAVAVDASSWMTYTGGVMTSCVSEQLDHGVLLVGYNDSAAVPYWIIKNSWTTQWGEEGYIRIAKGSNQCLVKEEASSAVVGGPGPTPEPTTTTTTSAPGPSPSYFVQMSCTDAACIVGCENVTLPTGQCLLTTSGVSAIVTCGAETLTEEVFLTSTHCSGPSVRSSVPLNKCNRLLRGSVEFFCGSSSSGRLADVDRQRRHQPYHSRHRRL
#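 Compounds were screened in titration against cruzain (1.5 nM) with 0.01% Triton X-100 to counter colloidal aggregation. Activity was the AMC fluorescence increase over 60 s after adding 2 uM Z-FR-AMC at pH 5.5.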
# Cruzain inh noDet – blocks cruzain activity in detergent-free assay; purified cruzain, Z-FR-AMC fluorescence, no detergent; hit rate 2.3% among 200,000; P25779; Potency, µM, without a hit: max response, negative = inhibition, hits mostly inhibitors; AID 1476;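 note: plate controls were enzyme without inhibitor for no effect and buffer without enzyme for full effect; nearly all actives have a fitted effect of over 40% in size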
#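 Detergent-free condition (0.00005% Triton X-100) in acetate buffer pH 5.5 with DTT. 1.5 nM enzyme and compound were pre-mixed 15 min, then 2 uM Z-FR-AMC substrate added; reaction progress from fluorescence change between first and third reads (60 s).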
# NS1 inh – influenza NS1 inhibition; Potency, µM (doses to about 46.1 µM), for the others: at the highest dose activity, positive = more growth; hit rate 0.4% among 270,000; calls by dose curve; note: actives are rising curves; nearly all actives have a fitted effect of over 50% in size
#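 A cell-based growth assay was used: compounds that relieve NS1-induced slow growth of budding yeast raise OD600. Assay medium was yeast nitrogen base with ammonium sulphate and -URA supplement, pH 6.0, with 2% galactose.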
# * = called active by the depositor; ? = inconclusive; . = no result given. The full list was thinned out, with hits kept by preference. Unless noted, calls come from the whole dose curve; as a rule, active = well fitted curve in the direction sought with a large enough effect; inconclusive = small, poorly fitted or top-dose-only effect, or another doubt; inactive = no such curve, though single readings can be large; an effect the other way counts as inactive or inconclusive. Potency is the fitted concentration of half-maximal effect.
SMILES,Cruzain Triton,Cruzain inh noDet,NS1 inh
CCOc1ccc2[nH]c3c(c2c1)CNCC3,.,.,8%
COc1cccc(-c2cc(C(=O)Nc3ccncc3)c3ccccc3n2)c1,.,.,-2%
Cc1ccc(/C(C#N)=C/c2cccc([N+](=O)[O-])c2)cc1,2%,1%,-4%
CCCCSc1nc2c(cnn2-c2ccc(F)cc2)c(=O)[nH]1,-3%,-5%,1%
Cc1ccccc1NC(=O)CSc1nc(N)c(C#N)cc1C#N,5%,-11%,4%
Clc1ccc(CN2CCC(CNc3ncnc4onc(-c5ccc(Cl)cc5)c34)CC2)cc1,1%,-6%,.
Cc1cccc(C2=NN(c3ccccc3)[C@H](CO)[C@H]2c2ccc(Cl)cc2)c1,0%,35µM*,.
COc1cc(NC(=O)CC(c2cccs2)N2Cc3ccccc3C2=O)cc(OC)c1OC (stereo not drawn),-3%,22%,.
O=C(/C=C/Nc1ccc(S(=O)(=O)Nc2ncccn2)cc1)c1cccs1,.,.,5%
CC(C)C(NS(=O)(=O)c1c(Cl)cccc1Cl)C(=O)OCC(=O)c1c[nH]c2ccccc12 (stereo not drawn),-11%,32µM*,-30%
CCC(C(=O)NC1CCCC1)n1c(SCc2cccc(C)c2)nc2ccncc21 (stereo not drawn),-15%,1%,-30%
O=C(Nc1ccccc1)c1cc2ccccc2o1,-2%,-4%,-22%
CN(C)c1ccc(C(=S)N2CCCCCC2)cc1,14µM*,6.3µM*,3%
CCN(CC)S(=O)(=O)c1ccc(Cl)c(NC(=O)COC(=O)c2ccc([N+](=O)[O-])o2)c1,.,.,-70%
O=c1c2ccccc2nc(SCc2nc(-c3ccccc3)no2)n1-c1ccc(F)cc1,-3%,25µM*,-43%
COc1ccc(/C=N/NC(=O)c2cccc(Br)c2)cc1Cn1cc(Cl)cn1,-2%,?,5%
N#Cc1ccc(NC(=O)Nc2ccc(Cl)cc2)cc1,-1%,10µM*,-44%
CCCc1c(C)c2cccc(C)c2[nH]c1=O,3%,-11%,-23%
Cc1cccc(NC(=O)/C(C#N)=C\c2cn(CC(=O)O)c3ccccc23)c1,.,.,3%
C[C@H]1/C=C\CC(=O)NCc2cccc(c2)CNC(=O)N[C@H]1c1ccccc1,2%,?,.
CCOC(=O)COc1ccccc1-c1ccno1,?,25µM*,-68%
Cn1nnc2c(N3CCN(c4ccc(F)cc4)CC3)ncnc21,-5%,?,.
COc1cccc(CS(=O)(=O)c2nnnn2CC(C)C)c1,-2%,-1%,.
COc1ccc(S(=O)(=O)Nc2nc3ccccc3nc2Nc2ccc3c(c2)OCO3)cc1,-5%,?,-1%
Cc1onc(-c2ccccc2Cl)c1C(=O)OCC(=O)c1c(N)n(C)c(=O)n(C)c1=O,.,.,-3%
SMILES,Cruzain Triton,Cruzain inh noDet,NS1 inh
COc1cccc(NC(=O)Cn2c(=O)n(Cc3ccc(C(=O)NCc4ccc(C)cc4)cc3)c(=O)c3ccccc32)c1,-1%,13µM*,.
Brc1ccc(-c2nn3c(Cc4ccccc4)nnc3s2)o1,0%,2%,-14%
CC1CCc2c(sc(NC(=O)C3c4ccccc4Oc4ccccc43)c2C#N)C1 (stereo not drawn),-4%,-24%,.
Cc1csc(NC(=O)CSc2nnc(C)s2)n1,0%,-11%,5%
C/C(=N/NC(=O)c1cc(-c2cccc([N+](=O)[O-])c2)n[nH]1)c1ccc(Cl)cc1,0%,6.3µM*,9%
O=C1OCCN1C(=O)[C@H]1[C@H](c2ccc([N+](=O)[O-])cc2)C(c2cccc(Cl)c2)=NN1c1ccc(Br)cc1,1%,3.5µM*,.
CCOCCCNC(=O)c1cc2c(=O)[nH]c3ccccc3c2n1C,0%,14%,.
CCOc1ccc(N2C(=O)CS(=O)(=O)C23C(=O)N(Cc2cccc(Cl)c2)c2ccccc23)cc1 (stereo not drawn),-3%,10µM*,.
Cc1cccn2c(=O)c(C(=O)N3CCN(c4ccccc4)CC3)cnc12,-5%,-13%,.
Cc1cccc(C)c1NC(=O)CSc1nc(C)c(CC(=O)c2ccc(Br)cc2)c(C)c1C#N,2%,32µM*,12%
N#CNC(=Nc1ccc(F)cc1)SCc1ccccc1,2%,25µM*,3%
CCC(=O)[C@@H](c1ccccc1)c1ccccn1,7%,-8%,0%
Cc1cc(C(=O)COC(=O)CC2Sc3ccccc3NC2=O)c(C)n1-c1ccccc1 (stereo not drawn),-11%,?,17%
Cc1cccc(CNc2cc(-c3cccc(C#N)c3)ncn2)c1,-6%,-4%,.
O=C(Nc1cccnc1Cl)C1c2ccccc2Oc2ccccc21,3%,1%,4%
CCCn1c(C)nc2c(Nc3ccccc3)nc(C)nc21,-5%,-2%,.
O=C(O)[C@@H](O)[C@@H](O)[C@@H](O)[C@@H](O)c1nc2ccccc2s1,-4%,-1%,-32%
Cc1nc(-c2ccccc2)sc1CCNC(=O)C(=O)Nc1ccc(F)c(Cl)c1,0%,1%,.
Cc1ccc(CN2C(=O)C3(c4ccccc42)N(c2cccc(F)c2)C(=O)CS3(=O)=O)cc1 (stereo not drawn),-5%,1.6µM*,.
COC(=O)[C@H]1[C@@H]2C[C@H]3c4[nH]c5ccccc5c4CCN3C[C@@H]2CC[C@@H]1O,0%,-6%,.
Cc1ccc(-n2ncc3c(=O)n(CC(=O)Nc4cccc(Cl)c4)cnc32)cc1C,-7%,16µM*,5%
O=C(N/N=C/c1c[nH]c2c1ccc1ccccc12)c1ccc([N+](=O)[O-])cc1,-4%,6.3µM*,-9%
COc1ccc(NS(=O)(=O)c2cc(NC(=O)c3ccco3)ccc2N2CCCC2)cc1,-6%,?,?
O=C(O)COCc1nc2ccccc2s1,.,.,1%
CCOc1ccc(CCNC(=O)C2CCN(c3nnc(-n4cccc4)s3)CC2)cc1,-1%,16µM*,5%
COCCN(Cc1ccc(C)c(Br)c1)S(=O)(=O)c1ccc2[nH]c(=O)ccc2c1,-3%,-1%,.
COc1ccc(NC(=O)N2CCC3(CC2)CCN(S(C)(=O)=O)CC3)cc1,4%,1%,.
COc1cccc(NC(=O)/C(C#N)=C/c2c(C)n(Cc3ccccc3)c3ccccc23)c1,-3%,7.9µM*,.
O=c1[nH]c(-c2ccc(Cl)cc2)nc2c1cnn2-c1ccccc1,5%,25µM*,6%
O=C(c1ccccc1)c1ccc2nc(-c3ccc(NC(=O)c4ccccc4Br)cc3)[nH]c2c1,-3%,3%,-35%
